Experimental data as given in PubChem BioAssay AID1159580 (chemical genetic matrix, 2015).
Among all 5,500 compounds or so, about 2,000 (36%) were called active. About 18% were inconclusive and are not listed. Cut-off read from the data, not from the text of the source: active = normalized growth mostly below about 0.91 (no sharp cut-off); inconclusive = no clear call, values can overlap the other calls; inactive = mostly above about 0.92. Some of the results follow.

Experiment: chemical genetic growth profiling, strain panel (AID 1159580);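 note: tested at 20 µM; growth read once vehicle control cultures reached saturation at 30 °C; 1 = growth at the plate median or of vehicle wells; lower values mean less growth of the strain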
Conditions: growth OD

Measured: normalized growth

Cc1c(N(C)CS(=O)(=O)O)c(=O)n(-c2ccccc2)n1C
inactive: S. cerevisiae deletion strains, locus YJR075W, strain HOC1, stronger effect = lower value 1 | S. cerevisiae deletion strains, locus YKL009W, strain mrt4, stronger effect = lower value 1.03 | S. cerevisiae deletion strains, locus YKL068W, stronger effect = lower value 0.998 | S. cerevisiae deletion strains, locus YKL085W, strain MDH1 (second series), stronger effect = lower value 0.99 | S. cerevisiae deletion strains, locus YKL085W, strain MDH1, stronger effect = lower value 0.99 | S. cerevisiae deletion strains, locus YKL160W, strain elf1, stronger effect = lower value 1.02 | S. cerevisiae deletion strains, locus YKL190W, strain CNB1, stronger effect = lower value 1.01 | S. cerevisiae deletion strains, locus YKR001C, strain vps1, stronger effect = lower value 1.01 | S. cerevisiae deletion strains, locus YKR026C, strain gcn3, stronger effect = lower value 1.01 | S. cerevisiae deletion strains, locus YKR091W, strain srl3, stronger effect = lower value 1.01 | S. cerevisiae deletion strains, locus YLL001W, strain dnm1, stronger effect = lower value 1.01 | S. cerevisiae deletion strains, locus YLL026W, stronger effect = lower value 1.01 | S. cerevisiae deletion strains, locus YLL041C, strain sdh2, stronger effect = lower value 1 | S. cerevisiae deletion strains, locus YLR027C, strain aat2, stronger effect = lower value 1.01 | S. cerevisiae deletion strains, locus YLR039C, strain RIC1, stronger effect = lower value 0.92 | S. cerevisiae deletion strains, locus YLR058C, strain SHM2, stronger effect = lower value 0.987 | S. cerevisiae deletion strains, locus YLR102C, strain apc9, stronger effect = lower value 0.984 | S. cerevisiae deletion strains, locus YLR113W, strain HOG1, stronger effect = lower value 0.996 | S. cerevisiae deletion strains, locus YLR221C, strain rsa3, stronger effect = lower value 1.01 | S. cerevisiae deletion strains, locus YLR258W, strain gsy2, stronger effect = lower value 1.01 | S. cerevisiae deletion strains, locus YLR262C, strain YPT6 (second series), stronger effect = lower value 0.999 | S. cerevisiae deletion strains, locus YLR262C, strain YPT6, stronger effect = lower value 0.962 | S. cerevisiae deletion strains, locus YLR268W, strain sec22, stronger effect = lower value 0.992 | S. cerevisiae deletion strains, locus YLR320W, strain mms22, stronger effect = lower value 1.03 | S. cerevisiae deletion strains, locus YLR330W, strain CHS5, stronger effect = lower value 0.993 | S. cerevisiae deletion strains, locus YLR342W, strain FKS1 (second series), stronger effect = lower value 0.961 | S. cerevisiae deletion strains, locus YLR342W, strain FKS1, stronger effect = lower value 1.02 | S. cerevisiae deletion strains, locus YLR357W, strain rsc2, stronger effect = lower value 1.03 | S. cerevisiae deletion strains, locus YLR370C, strain arc18, stronger effect = lower value 1 | S. cerevisiae deletion strains, locus YLR371W, strain rom2, stronger effect = lower value 0.977 | S. cerevisiae deletion strains, locus YLR384C, strain iki3, stronger effect = lower value 1.01 | S. cerevisiae deletion strains, locus YLR418C, strain cdc73, stronger effect = lower value 0.948 | S. cerevisiae deletion strains, locus YML016C, strain PPZ1, stronger effect = lower value 0.99 | S. cerevisiae deletion strains, locus YML032C, strain rad52, stronger effect = lower value 0.999 | S. cerevisiae deletion strains, locus YML120C, strain ndi1, stronger effect = lower value 1.01 | S. cerevisiae deletion strains, locus YML124C, strain tub3, stronger effect = lower value 0.988 | S. cerevisiae deletion strains, locus YMR058W, strain fet3, stronger effect = lower value 1.01 | S. cerevisiae deletion strains, locus YMR078C, strain ctf18, stronger effect = lower value 0.978 | S. cerevisiae deletion strains, locus YMR125W, strain sto1, stronger effect = lower value 1.02 | S. cerevisiae deletion strains, locus YMR129W, stronger effect = lower value 1 | S. cerevisiae deletion strains, locus YMR205C, strain PFK2, stronger effect = lower value 1.02 | S. cerevisiae deletion strains, locus YMR223W, strain ubp8, stronger effect = lower value 0.962 | S. cerevisiae deletion strains, locus YMR231W, strain pep5, stronger effect = lower value 1.02 | S. cerevisiae deletion strains, locus YMR263W, strain SAP30, stronger effect = lower value 1.01 | S. cerevisiae deletion strains, locus YMR307W, strain GAS1, stronger effect = lower value 0.906 | S. cerevisiae deletion strains, locus YNL067W, strain RPL9B, stronger effect = lower value 1.01 | S. cerevisiae deletion strains, locus YNL071W, strain lat1, stronger effect = lower value 1.02 | S. cerevisiae deletion strains, locus YNL183C, strain NPR1, stronger effect = lower value 0.924 | S. cerevisiae deletion strains, locus YNL209W, strain ssb2, stronger effect = lower value 1.02 | S. cerevisiae deletion strains, locus YNL233W, strain BNI4, stronger effect = lower value 1 | S. cerevisiae deletion strains, locus YNL248C, strain rpa49, stronger effect = lower value 1.02 | S. cerevisiae deletion strains, locus YNL250W, strain rad50, stronger effect = lower value 0.969 | S. cerevisiae deletion strains, locus YNL271C, strain bni1, stronger effect = lower value 0.992 | S. cerevisiae deletion strains, locus YNL298W, strain CLA4, stronger effect = lower value 0.993 | S. cerevisiae deletion strains, locus YNL307C, strain MCK1, stronger effect = lower value 0.987 | S. cerevisiae deletion strains, locus YNL322C, strain KRE1 (second series), stronger effect = lower value 1.01 | S. cerevisiae deletion strains, locus YNL322C, strain KRE1, stronger effect = lower value 0.998 | S. cerevisiae deletion strains, locus YNR049C, strain mso1, stronger effect = lower value 1 | S. cerevisiae deletion strains, locus YNR052C, strain pop2, stronger effect = lower value 0.985 | S. cerevisiae deletion strains, locus YOL006C, strain TOP1, stronger effect = lower value 1.14 | S. cerevisiae deletion strains, locus YOL012C, strain htz1 0.803 | S. cerevisiae deletion strains, locus YOL147C, strain pex11, stronger effect = lower value 0.985 | S. cerevisiae deletion strains, locus YOR001W, strain rrp6, stronger effect = lower value 1.01 | S. cerevisiae deletion strains, locus YOR061W, strain CKA2, stronger effect = lower value 0.989 | S. cerevisiae deletion strains, locus YOR069W, strain VPS5, stronger effect = lower value 0.984 | S. cerevisiae deletion strains, locus YOR070C, strain gyp1, stronger effect = lower value 1.01 | S. cerevisiae deletion strains, locus YOR080W, strain dia2, stronger effect = lower value 1.01 | S. cerevisiae deletion strains, locus YOR083W, strain WHI5, stronger effect = lower value 1.02 | S. cerevisiae deletion strains, locus YOR106W, strain vam3, stronger effect = lower value 1.03 | S. cerevisiae deletion strains, locus YOR136W, strain idh2, stronger effect = lower value 0.986 | S. cerevisiae deletion strains, locus YOR144C, strain elg1, stronger effect = lower value 0.989 | S. cerevisiae deletion strains, locus YOR184W, strain ser1, stronger effect = lower value 1.03 | S. cerevisiae deletion strains, locus YOR231W, strain MKK1, stronger effect = lower value 0.996 | S. cerevisiae deletion strains, locus YOR265W, strain rbl2, stronger effect = lower value 1.01 | S. cerevisiae deletion strains, locus YOR270C, strain vph1, stronger effect = lower value 1.05 | S. cerevisiae deletion strains, locus YOR290C, strain snf2, stronger effect = lower value 1.01 | S. cerevisiae deletion strains, locus YOR316C, strain cot1, stronger effect = lower value 0.981 | S. cerevisiae deletion strains, locus YPL051W, strain arl3, stronger effect = lower value 1.01 | S. cerevisiae deletion strains, locus YPL055C, strain LGE1, stronger effect = lower value 1.05 | S. cerevisiae deletion strains, locus YPL078C, strain atp4, stronger effect = lower value 1.02 | S. cerevisiae deletion strains, locus YPL106C, strain sse1, stronger effect = lower value 1.02 | S. cerevisiae deletion strains, locus YPL240C, strain hsp82, stronger effect = lower value 1.01 | S. cerevisiae deletion strains, locus YPL256C, strain CLN2, stronger effect = lower value 1.01 | S. cerevisiae deletion strains, locus YPR119W, strain clb2, stronger effect = lower value 0.986 | S. cerevisiae deletion strains, locus YPR141C, strain kar3, stronger effect = lower value 0.981 | S. cerevisiae deletion strains, locus YPR163C, strain tif3, stronger effect = lower value 1.01 | S. cerevisiae deletion strains, locus YPR167C, strain met16, stronger effect = lower value 0.977 | S. cerevisiae deletion strains, strain wtn01, stronger effect = lower value 0.986 | S. cerevisiae strains, strain wild type, stronger effect = lower value 0.995
